Experimental findings from PubChem BioAssay (NCI) are described below.

Each structure is given as a SMILES string. This is part of a sample that, as a whole, favours compounds with a hit. Of some 83,000 tested, about 20% had one in any assay.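 The test compound was applied at a single concentration to cells in 96-well plates for 48 hours, and percent growth was recorded.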 A number with no mark means an inactive call. Active and inactive are the calls of the source. Rule for the calls: active = growth percent below 10; inactive = the rest.

Holding throughout (assay): NCI-60 one-dose screen, 48 h (100 = growth as untreated, 0 = no growth, -100 = all killed)
One experiment relates to SK-MEL-2 melanoma. Particulars: 10 µM unless noted.
The next experiment concerns EKVX NSCLC. Particulars: 10 µM unless noted.
A further experiment deals with SN12C renal. The settings on record: 10 µM unless noted.
In another experiment the test system is UO-31 renal. Particulars: 10 µM unless noted.
In another experiment the test system is ACHN renal. Particulars: 10 µM unless noted.
For a further experiment, the system named is CAKI-1 renal. Particulars: 10 µM unless noted.
For a further experiment, the system named is A498 renal. Particulars: 10 µM unless noted.
The test system of the next experiment is CCRF-CEM leukemia. Particulars: 10 µM unless noted.
The subject of another experiment is MOLT-4 leukemia. Particulars: 10 µM unless noted.
In a further experiment the test system is SR leukemia. The settings on record: 10 µM unless noted.
A further experiment deals with RPMI-8226 leukemia. Particulars: 10 µM unless noted.
For another experiment, the system named is OVCAR-8 ovarian. The settings on record: 10 µM unless noted.
For another experiment, the system named is OVCAR-5 ovarian. Particulars: 10 µM unless noted.
Another experiment deals with OVCAR-4 ovarian. The settings on record: 10 µM unless noted.
A further experiment relates to SK-OV-3 ovarian. Particulars: 10 µM unless noted.
The next experiment concerns IGROV1 ovarian. The settings on record: 10 µM unless noted.
In a further experiment the test system is OVCAR-3 ovarian. The settings on record: 10 µM unless noted.
For a further experiment, the system named is HS 578T breast. The settings on record: 10 µM.
Another experiment relates to NCI/ADR-RES ovarian. Particulars: 10 µM unless noted.
For a further experiment, the system named is TK-10 renal. Particulars: 10 µM unless noted.

Regarding `O=C(Cn1nncc1CN1C(=O)CSC1=O)Nc1ccc(F)cc1`, the growth was 101% in the experiment with SK-MEL-2 melanoma; 92.6% in the experiment on EKVX NSCLC; 98.3% in the experiment with SN12C renal; 87.6% in the experiment on UO-31 renal; 97.9% in the experiment on ACHN renal; 96.4% with CAKI-1 renal. Moreover, the growth is 76.4% in the experiment with A498 renal; 97.4% in the experiment on CCRF-CEM leukemia; 105% in the experiment on MOLT-4 leukemia; 124% with SR leukemia; 104% with RPMI-8226 leukemia; 108% with OVCAR-8 ovarian. Besides, the growth is 107% with OVCAR-5 ovarian; 103% with OVCAR-4 ovarian; 90.8% in the experiment on SK-OV-3 ovarian; 102% in the experiment with IGROV1 ovarian; 107% in the experiment with OVCAR-3 ovarian; 97.6% in the experiment on HS 578T breast. Moreover, the growth in the experiment with NCI/ADR-RES ovarian is 97.6%.
Consider `CC1C2CCC(C2)C1COCCOCCO` (stereo unspecified), for which the growth in the experiment on SK-MEL-2 melanoma is 112%; in the experiment with EKVX NSCLC it was 112%; in the experiment with SN12C renal it was 109%; in the experiment with UO-31 renal it was 98.7%; in the experiment with ACHN renal, 106%; with CAKI-1 renal it was 105%. In addition, the growth in the experiment with A498 renal is 83.7%; in the experiment with CCRF-CEM leukemia, 112%; in the experiment with MOLT-4 leukemia it was 97.6%; in the experiment with SR leukemia it was 105%; in the experiment with RPMI-8226 leukemia, 108%; in the experiment on OVCAR-8 ovarian, 102%. The growth in the experiment on OVCAR-5 ovarian was 107%; in the experiment with SK-OV-3 ovarian it was 110%; in the experiment with IGROV1 ovarian, 113%; in the experiment on OVCAR-3 ovarian, 112%; with NCI/ADR-RES ovarian it was 104%.
`COc1cc2nccc(Oc3ccc(NC(=O)C4(C(=O)Nc5c(F)cc(F)cc5F)CC4)cc3)c2cc1Oc1ccc(N)cn1`: the growth is 81.5% with SK-MEL-2 melanoma; 45.2% with EKVX NSCLC; 30.6% in the experiment on SN12C renal; 45.3% in the experiment with UO-31 renal; 50.9% in the experiment with ACHN renal; 65.6% with CAKI-1 renal. In addition, the growth was 70.9% with CCRF-CEM leukemia; 38.5% with MOLT-4 leukemia; 58.5% in the experiment with SR leukemia; 50.1% with RPMI-8226 leukemia; 69.7% in the experiment with OVCAR-8 ovarian; 70% with OVCAR-5 ovarian. Moreover, the growth in the experiment on OVCAR-4 ovarian was 28.4%; in the experiment with SK-OV-3 ovarian, 81.3%; with IGROV1 ovarian, 28.1%; in the experiment with HS 578T breast it was 25.8%; in the experiment on NCI/ADR-RES ovarian, 82.3%.
Regarding `C/C=C(\C)C(C(=O)NC1CCCCC1)N(C(=O)C1CCc2cc(F)ccc2O1)c1ccc([N+](=O)[O-])cc1` (stereo unspecified), the growth with SK-MEL-2 melanoma was 99.6%; in the experiment on EKVX NSCLC, 84.2%; in the experiment on SN12C renal it was 93.4%; in the experiment with UO-31 renal, 69.1%; in the experiment with TK-10 renal, 89.9%; with CAKI-1 renal, 80.2%. Moreover, the growth with A498 renal was 90.3%; with CCRF-CEM leukemia it was 97.3%; in the experiment with MOLT-4 leukemia, 76.4%; in the experiment on SR leukemia, 101%; in the experiment with RPMI-8226 leukemia, 79.1%; with OVCAR-8 ovarian it was 88.4%. Also, the growth was 93.4% with OVCAR-5 ovarian; 79% in the experiment on OVCAR-4 ovarian; 90.5% in the experiment on SK-OV-3 ovarian; 85.8% in the experiment with IGROV1 ovarian; 89.4% in the experiment on OVCAR-3 ovarian; 80.2% in the experiment with HS 578T breast. Further, the growth in the experiment with NCI/ADR-RES ovarian was 85.7%.
In the case of `Cc1ccc(N2C3c4ccccc4N(S(=O)(=O)c4ccc(C)cc4)C2c2ccccc2N3S(=O)(=O)c2ccc(C)cc2)cc1`, the growth was 111% in the experiment on SK-MEL-2 melanoma; 94.9% in the experiment with SN12C renal; 91.1% with UO-31 renal; 128% in the experiment with TK-10 renal; 95.2% in the experiment on ACHN renal; 100% in the experiment with CAKI-1 renal. Further, the growth in the experiment with A498 renal is 97%; in the experiment on CCRF-CEM leukemia, 89.2%; in the experiment on MOLT-4 leukemia, 93.5%; with SR leukemia it was 96%; in the experiment on RPMI-8226 leukemia, 93.1%; in the experiment with OVCAR-8 ovarian, 88.9%. Also, the growth is 105% in the experiment with OVCAR-5 ovarian; 93.9% in the experiment on OVCAR-4 ovarian; 106% in the experiment with SK-OV-3 ovarian; 107% in the experiment with OVCAR-3 ovarian; 99.5% in the experiment on HS 578T breast.
Take `O=NN(CC(=O)NNc1ccccc1)CC(=O)NNc1ccccc1`: the growth is 77.7% with SK-MEL-2 melanoma; 87% in the experiment on SN12C renal; 22% in the experiment with UO-31 renal; 84.3% with TK-10 renal; 46.4% in the experiment on ACHN renal; 36% in the experiment with CAKI-1 renal. The growth is 107% in the experiment with A498 renal; 30.7% with CCRF-CEM leukemia; 42.2% in the experiment on MOLT-4 leukemia; 74.3% in the experiment on SR leukemia; 55.4% in the experiment on RPMI-8226 leukemia; 67.7% in the experiment with OVCAR-8 ovarian. Moreover, the growth in the experiment with OVCAR-5 ovarian is 74.5%; in the experiment on OVCAR-4 ovarian, 70.8%; in the experiment with SK-OV-3 ovarian, 101%; in the experiment with OVCAR-3 ovarian it was 86.9%; in the experiment with HS 578T breast it was 94.2%; in the experiment with NCI/ADR-RES ovarian it was 40.7%.
Take `CC1CCN(Cc2ccc(NC(=O)c3cc4ccc5cccnc5c4[nH]3)cc2)CC1`: the growth in the experiment on SK-MEL-2 melanoma is 12%; in the experiment on SN12C renal, 33%; in the experiment on UO-31 renal, 36.7%; in the experiment on TK-10 renal, 51.1%; in the experiment with ACHN renal, 53.9%; with CAKI-1 renal, 4.42% (active). In addition, the growth was -8.68% (active) in the experiment with A498 renal; 3.08% (active) in the experiment on CCRF-CEM leukemia; 11.8% with MOLT-4 leukemia; 2.01% (active) in the experiment on SR leukemia; 19.8% in the experiment with RPMI-8226 leukemia; 34.1% in the experiment on OVCAR-8 ovarian. In addition, the growth with OVCAR-5 ovarian was 51.8%; in the experiment on OVCAR-4 ovarian it was 66.5%; in the experiment on SK-OV-3 ovarian, 12.7%; in the experiment on IGROV1 ovarian, 46.7%; with OVCAR-3 ovarian it was -14.3% (active); with HS 578T breast it was 33.7%.
Take `[O-]/[N+](=C\c1ccccc1)CC1(O)CCCCC1`: the growth in the experiment with SK-MEL-2 melanoma is 111%; in the experiment on SN12C renal, 94.5%; in the experiment with UO-31 renal it was 96.3%; with TK-10 renal, 103%; in the experiment with ACHN renal, 99.2%; in the experiment on CAKI-1 renal, 104%. Besides, the growth with A498 renal is 82.9%; with CCRF-CEM leukemia, 101%; with MOLT-4 leukemia, 106%; in the experiment with SR leukemia it was 99.5%; with RPMI-8226 leukemia, 97.2%; in the experiment with OVCAR-8 ovarian, 99.5%. Further, the growth with OVCAR-5 ovarian was 95.8%; in the experiment with OVCAR-4 ovarian it was 95.9%; in the experiment on SK-OV-3 ovarian, 113%; with IGROV1 ovarian, 125%; with OVCAR-3 ovarian, 111%; in the experiment on HS 578T breast, 98.2%.
As for `CCn1c(CN2CCN(Cc3ccccc3)CC2)nc2cc(NC(=O)c3cccs3)ccc21`, the growth is -50.1% (active) with SK-MEL-2 melanoma; -87.6% (active) in the experiment on SN12C renal; -96.7% (active) in the experiment with UO-31 renal; -94.1% (active) in the experiment with TK-10 renal; -79.2% (active) with ACHN renal; -92.5% (active) in the experiment on CAKI-1 renal. The growth in the experiment on A498 renal was -91.6% (active); in the experiment with CCRF-CEM leukemia it was -39.2% (active); in the experiment with MOLT-4 leukemia it was -11.3% (active); in the experiment on SR leukemia, -9.71% (active); in the experiment on RPMI-8226 leukemia, -27.6% (active); in the experiment with OVCAR-8 ovarian, -61.8% (active). Moreover, the growth in the experiment with OVCAR-5 ovarian was 4.74% (active); in the experiment on OVCAR-4 ovarian, -51.2% (active); in the experiment on SK-OV-3 ovarian it was -95.1% (active); in the experiment on IGROV1 ovarian, -83% (active); in the experiment on OVCAR-3 ovarian, -94.5% (active); in the experiment on HS 578T breast, -25.3% (active).
